# From PubChem BioAssay (NCATS)
# Results filed as inconclusive are left out. Unmarked numbers belong to inactive results. Calls come from the whole dose curve; as a rule, active = well fitted cell-killing curve with a large enough effect; inconclusive = small, poorly fitted or top-dose-only effect; inactive = flat fitted curve, though single readings scatter.
# Test: Cell Viability - LYMP2-012 (AID 982);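 note: cellular ATP by luciferase luminescence where a drop means cytotoxicity; cells exposed to compound for one day before reading; 0% = DMSO only and full loss = 92 µM tetraoctylammonium bromide; nearly all actives have a fitted effect of over 55% in size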
# Conditions: LYMP2-012 lymphoblastoid cell viability qHTS; series mostly up to 92.2 µM; activity change, negative = cytotoxicity: at the top concentration
row,Structure (SMILES),"activity change, negative = cytotoxicity [%]"
1,Oc1cccc(Cl)c1Cl,-8.66
2,CCC/C=N/O,-5.54
3,Nc1cccc2ccccc12,-12.1
4,Cc1cnc[nH]1,1.25
5,CN(C)N=O,-8.78
6,COc1c(C(C)(C)C)cc([N+](=O)[O-])c(C)c1[N+](=O)[O-],-3.42
7,C=C(Cl)CCl,-8.36
8,ClCCOCOCCCl,-2.16
9,Cl/C=C/Cl,-4.69
10,CCCCOCC1CO1 (configuration not stated),-24.3
11,O=C(O)c1cccc(Cl)c1,9.83
12,C1CC2OC2CC1C1CO1 (configuration not stated),-1.42
13,Brc1cccc(-c2ccccc2)c1,8.15
14,Oc1c(Cl)cccc1Cl,5.12
15,ClCCOCCCl,2.93
16,CCNCC,4.49
17,CC(C)C#N,1.99
18,Cl/C=C\Cl,-16.4

row,Structure (SMILES),"activity change, negative = cytotoxicity [%]"
1,c1ccc2c(c1)CCNC2,-10
2,CCBr,1.22
3,O=[N+]([O-])c1ccc(Cl)c(Cl)c1Cl,7.82
4,N#CCCC#N,3.07
5,Cc1ccccc1[N+](=O)[O-],-3.43
6,OCCBr,-5.72
7,C=CC(=O)OCCN(C)C,8.89
8,CC(C)(C)C(O)(CCc1ccc(Cl)cc1)Cn1cncn1 (configuration not stated),-7.7
9,N#CCCCCC#N,5.9
10,c1ccc(C2CO2)cc1 (configuration not stated),-0.966
11,CCCCCC[N+](=O)[O-],1.9
12,OCC(Cl)CCl (configuration not stated),8.59
13,COc1ccc(C=O)cc1,-1.83
14,CC(=O)[O-].CC(=O)[O-].CC(=O)[O-].[Cr+3],1.73
15,CC(=O)CCC(C)=O,-3.1
16,C=CC(=O)OCC(CC)CCCC (configuration not stated),12.8
17,CC(C#N)CCC#N (configuration not stated),-1.61

# Test: Cell Viability - LYMP2-014 (AID 983);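 note: plate controls were DMSO only for no effect and 92 µM tetraoctylammonium bromide for full effect; nearly all actives have a fitted effect of over 50% in size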
# Conditions: LYMP2-014 lymphoblastoid cells, viability qHTS; series mostly up to 92.2 µM; activity change, negative = cytotoxicity: at the top concentration
# Method in brief: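 Human lymphoblastoid cells (2500/well) were pre-incubated 5 hr at 37 C, then exposed to compounds in complete medium for 24 hr at 37 C. Intracellular ATP was read by CellTiter-Glo luminescence after 30 min at room temperature; AC50 from Hill fits.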
row,Structure (SMILES),"activity change, negative = cytotoxicity [%]"
1,Oc1cccc(Cl)c1Cl,-0.746
2,CCC/C=N/O,-2.09
3,Nc1cccc2ccccc12,-4.14
4,Cc1cnc[nH]1,-4.18
5,CN(C)N=O,-3.82
6,COc1c(C(C)(C)C)cc([N+](=O)[O-])c(C)c1[N+](=O)[O-],6.94
7,C=C(Cl)CCl,-11.9
8,ClCCOCOCCCl,-12.3
9,CC12CC1(C)C(=O)N(c1cc(Cl)cc(Cl)c1)C2=O (configuration not stated),1.56
10,Cl/C=C/Cl,-9.72
11,O=C(O)c1cccc(Cl)c1,-5.26
12,C1CC2OC2CC1C1CO1 (configuration not stated),-12.3
13,Oc1c(Cl)cccc1Cl,0.0672
14,ClCCOCCCl,-0.191
15,CC(C)C#N,1.74
16,Cl/C=C\Cl,-6.32

row,Structure (SMILES),"activity change, negative = cytotoxicity [%]"
1,c1ccc2c(c1)CCNC2,-15.5
2,CCBr,6.08
3,O=[N+]([O-])c1ccc(Cl)c(Cl)c1Cl,-9.58
4,N#CCCC#N,-9.18
5,Cc1ccccc1[N+](=O)[O-],0.594
6,OCCBr,-5.13
7,C=CC(=O)OCCN(C)C,4.52
8,CC(C)(C)C(O)(CCc1ccc(Cl)cc1)Cn1cncn1 (configuration not stated),-5
9,N#CCCCCC#N,-1.33
10,CN=C=O,-2.21
11,c1ccc(C2CO2)cc1 (configuration not stated),-3.22
12,OCC(Cl)CCl (configuration not stated),-3.73
13,COc1ccc(C=O)cc1,11.7
14,Nc1ccc(Cl)c(Cl)c1,-9.12
15,C=CC(=O)OCC(CC)CCCC (configuration not stated),-7.28
16,CC(C#N)CCC#N (configuration not stated),-6.56
